This is a sample that favours compounds with a hit; in the whole collection about 1.9% have one here.
INS-1E GSIS act: primary screen for activators of insulin secretion dependent on glucose, INS-1E cells, GLuc reporter luminescence; activation, % at 16.6 µM; INS-1E GLuc reporter insulin secretion, 2-3 h; 0.61% of 370,000 active; AID 743287;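 active = lowest replicate activation of at least 40%, so every replicate reaches that level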;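 note: 0% = median of neutral control wells and 100% = median of IBMX positive control wells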
A1 inh: inhibitors of the anti-apoptotic protein A1, read as caspase activation | MEF A1-2A-BIM cells, Caspase-Glo 3/7 luminescence, 3 h; percent of clofoctol response, vehicle zero | caspase activation, % (concentration not given with the values) | 0.066% of 330,000 active;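 active = over half of replicate activation scores above 10%, or exactly half above 10 with the replicate mean above 10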
dFosB act: enhances mouse delta FosB homodimer DNA binding. P13346. purified delta FosB, TAMRA-CDK5 oligo fluorescence polarization; percent of positive-control signal above neutral wells. activation, % at 25 µM. 0.99% of 340,000 active;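 active = mean activation above about 17%, with every replicate also reaching it, limit read from the data, passing the limit was not always enough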
Vif inh: HIV Vif inhibition; HEK293T cells, Vif self-association by quenched fluorescence, imaging, 24 h; inhibition, % at 7.49 µM; 0.35% of 340,000 active; AID 602346; in the data active = inhibition above about 50%, passing the limit was not always enough
Neddylation inh: cullin neddylation inhibition; TR-FRET cullin neddylation, biochemical; 0.58% of 360,000 active; AID 651699; inhibition, % at 25 µM; P61081+Q13564; in the data active = inhibition above about 36%
Target sequence (P61081 whole entry, looked up): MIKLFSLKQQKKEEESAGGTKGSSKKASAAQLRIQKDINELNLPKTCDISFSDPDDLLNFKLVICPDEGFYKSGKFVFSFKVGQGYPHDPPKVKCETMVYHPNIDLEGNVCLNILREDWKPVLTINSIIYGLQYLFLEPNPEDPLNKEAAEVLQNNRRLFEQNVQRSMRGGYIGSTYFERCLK
Target sequence (Q13564 whole entry, looked up): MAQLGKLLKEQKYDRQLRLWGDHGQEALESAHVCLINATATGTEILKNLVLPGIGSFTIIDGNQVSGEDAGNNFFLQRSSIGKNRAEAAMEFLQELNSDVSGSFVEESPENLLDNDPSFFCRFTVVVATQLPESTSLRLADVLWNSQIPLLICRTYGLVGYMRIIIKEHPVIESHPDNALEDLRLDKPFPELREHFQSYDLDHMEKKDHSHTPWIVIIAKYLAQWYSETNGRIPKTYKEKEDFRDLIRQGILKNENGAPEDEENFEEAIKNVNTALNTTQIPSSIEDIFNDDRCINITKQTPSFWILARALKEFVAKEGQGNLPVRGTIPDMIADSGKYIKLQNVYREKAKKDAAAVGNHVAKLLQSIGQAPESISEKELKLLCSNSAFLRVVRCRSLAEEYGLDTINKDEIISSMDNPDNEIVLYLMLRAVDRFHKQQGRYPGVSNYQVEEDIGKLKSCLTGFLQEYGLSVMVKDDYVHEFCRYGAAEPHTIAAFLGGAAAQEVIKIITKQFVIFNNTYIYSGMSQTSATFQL
Numbers without * were called inactive; i = inactive; ? = inconclusive; / = no result given; ! = not active in a repeat.

SMILES	INS-1E GSIS act	A1 inh	dFosB act	Vif inh	Neddylation inh
CCCN1C[C@@H](C)[C@@H](OC)CN(C)C(=O)c2ccc(NC(=O)c3cccc(F)c3)cc2OC[C@H]1C	47*!	/	/	/	7
Cc1ccc(S(=O)(=O)Nc2ccc3c(c2)C(=O)N([C@@H](C)CO)C[C@H](C)[C@H](CN(C)C)OCCCC[C@H](C)O3)cc1	7	/	/	/	/
O=[N+]([O-])c1ccc(N2CCCCC2)cc1N1CCOCC1	45*	0	-4	/	-33
Cc1ccc(-c2ccc(CCC(=O)O)n2CC(=O)O)cc1	/	1	0	-5	42*
Cc1cc(S(=O)(=O)N2CCOCC2)ccc1OCC(=O)NCCN1CCOCC1	36	0	-2	71*	4
COc1ccc(-c2cc(C(=O)O)c3c(C)nn(-c4ccccn4)c3n2)cc1	-4	0	/	/	/
O=C(Nc1cccc(Cl)c1)N1C[C@H]2[C@@H](c3ccccc31)[C@@H](CO)N2Cc1cccnc1	-2	/	/	/	/
COc1ccccc1S(=O)(=O)N1CC[C@@H]2[C@H]1c1cc(-c3ccccc3F)ccc1N(C)[C@H]2CO	7	/	/	/	/
CCCC(O)C#Cc1cnc2c(c1)C(=O)N([C@H](C)CO)C[C@H](C)[C@H](CN(C)Cc1ccc3c(c1)OCO3)O2 (stereo partly specified)	20	/	/	/	/
COc1cccc(-c2sc3ccc(OC)cc3c2-c2ccc(OCCN(C)C)cc2)c1	132*	2	2	9	-138
C[C@@H](NC(=O)C[C@H]1CC[C@H](NC(=O)Nc2ccc3c(c2)OCO3)[C@@H](CO)O1)c1ccccc1	3	/	/	/	/
CCOC(=O)C1=C(C)NC(=O)NC1	9	2	0	74*	0
CCN(CC)CCOC(=O)c1ccc(N/C=C(/C#N)c2nc(-c3ccc4c(c3)OCO4)cs2)cc1	6	0	93*	10	23
CCCCn1c(-c2ccsc2)nc2c1c(=O)[nH]c(=O)n2CCC	/	1	-10	-2	-135
CN(C)C(=O)[C@@H]1[C@@H](CO)[C@@H]2Cn3c(ccc(C4=CCCCC4)c3=O)[C@H]1N2Cc1ccccc1	1	/	/	/	/
Cc1ccc(NS(=O)(=O)c2ccc(NC(=O)c3ccc(-c4ccccc4)cc3)cc2)c(C)c1	/	0	54*	/	-23
Cc1cc(C)cc(NCc2cc(=O)oc3cc(-c4ccccc4)c(O)cc23)c1	-17	-2	-6	-2	1
CCc1ccc(NC(=O)CSc2nnc(-c3n[nH]c4ccccc34)n2-c2ccccc2)cc1	9	1	9	1	5
Cc1nc2c(sc(=S)n2Cc2ccco2)c(=O)n1CC(=O)Nc1ccc(F)cc1	10	2	?	-2	-6
C[C@@H]1CN([C@H](C)CO)C(=O)c2cc(C3=CCCC3)cnc2O[C@@H]1CN(C)C(=O)C1CC1	4	/	/	/	/
COc1ccc2c3c([nH]c2c1)[C@H](CO)N(Cc1ccccc1)CC31CCN(C(=O)c2cccnc2)CC1	2	/	/	/	/
C[C@H]1CN=C(N(C)C)N1CC1CCCC1	54*	0	-3	-6	4
COc1ccc(C(=O)Nc2ccc(NC(=O)c3cccs3)c(OC)c2)cc1Cl	-1	1	1	-2	/
CC(C)NC(=O)N(C)C[C@@H]1Oc2ccc(NC(=O)Nc3ccccc3)cc2C(=O)N([C@@H](C)CO)C[C@H]1C	19	/	/	/	/
O=C(CSc1nncs1)NCc1ccc(F)cc1	-7	1	-2	51*	4
SMILES	INS-1E GSIS act	A1 inh	dFosB act	Vif inh	Neddylation inh
Cc1ccccc1S(=O)(=O)NC(=O)C1(C)CCN1C(=O)CCc1cccs1 (stereo unspecified)	11	/	/	68*	3
CC(C)NC(=O)Nc1cccc2c1O[C@H](CN(C)C)[C@@H](C)CN(C)C2=O	23	/	/	/	/
COc1ccc(NC(=O)N(C)C[C@@H]2OCCCC[C@@H](C)Oc3ccc(NC(=O)C4CCCCC4)cc3C(=O)N([C@@H](C)CO)C[C@H]2C)cc1	-15	/	/	/	/
O=c1c2ccc(F)cc2sn1-c1ccccc1	128*	/	/	-9	8
CNC[C@H]1Oc2ccc(NC(=O)CCC(F)(F)F)cc2CC(=O)N([C@@H](C)CO)C[C@H]1C	13	/	/	/	/
CCCCn1c(=O)[nH]c(=O)c2c1nc(-c1ccc([N+](=O)[O-])cc1)n2CC	191*	-1	-11	-7	-88
COc1ccc2[nH]c(C(=O)O)c(NS(=O)(=O)c3ccc(C)cc3C)c2c1	25	1	5	-1	48*
Cc1c(-c2cccc(Cl)c2)nc2ccccc2c1C(=O)NC1CC1	99*	-2	-11	-12	-25
Cc1c(C(=O)NCC(c2ccco2)N(C)C)oc2c(Cl)cccc12 (stereo unspecified)	7	0	-9	/	9
Cc1cc(C(=O)CN2C(=O)C(=O)N(C3CCCC3)C2=O)c(C)n1CCc1ccccc1	-9	/	-1	1	6
NC(CCc1ccccc1)c1csc(Nc2ccc(C(F)(F)F)cn2)n1 (stereo unspecified)	308*	/	/	16	14
CCC(=O)N[C@@H]1C=C[C@H](CC(=O)NCCN2CCCCC2)O[C@H]1CO	-8	/	/	/	/
Cc1noc(C)c1S(=O)(=O)Nc1ccc2c(c1)CC(=O)N([C@H](C)CO)C[C@@H](C)[C@H](CN(C)Cc1ccncc1)O2	2	/	/	/	/
COc1ccc(-c2cnc3c(c2)C(=O)N([C@H](C)CO)C[C@H](C)[C@@H](CN(C)S(=O)(=O)c2ccc(OC)cc2)O3)cc1	-33	/	/	/	/
CSc1ncccc1C(=O)Nc1ncc(C)s1	-8	-1	-4	-4	7
CCc1ccc(Nc2n[n+](-c3ccccc3)c(-c3ccc(N(CC)CC)cc3)s2)cc1	-45	-1	75*	/	-48
COc1cccc(CN2C[C@@H]3N[C@H](C2)C3c2ccc(-c3ccncc3)cc2)c1 (stereo partly specified)	6	/	/	/	/
CCNc1nc(Oc2ccc(F)cc2)cc(C(F)(F)F)n1	-6	0	5	2	10
Cc1ccc(NC(=O)c2ccc(NCc3ccco3)c([N+](=O)[O-])c2)cc1Cl	34	31*	8	82*	-26
Cc1cc2oc3ccc(NCCCN4CCOCC4)cc3c(=O)c2cc1C	/	-1	-2	-9	-16
O=C(Nc1ccc(N2CCOCC2)c(Cl)c1)c1cc2ccccc2o1	/	1	-3	92*	21
CCCCCCCCCCOC(=O)Cn1c(COc2ccccc2OC)[n+](C)c2ccccc21	179*	-1	25*	-6	-3
O=C(N/N=C/c1ccc(Cl)cc1Cl)Nc1ccccc1	42*	-1	10	9	-8
O=S(=O)(c1cccs1)N1CN(Cc2ccc(F)cc2)c2nc3ccccc3nc21	/	-1	-5	2	8
O=C(O)c1ccc(-n2cccc2/C=N\NC(=O)c2cc3cc(Br)ccc3o2)cc1	-13	2	-7	2	47*
COc1ccc(S(=O)(=O)N2CCC(C(=O)NCc3ccccn3)CC2)cc1OC	46*	0	3	-1	-6
COc1ccc(OCc2nnc3n2N=C(c2ccc(C)cc2)CS3)cc1	5	0	-13	-1	-7

Screening results as filed in PubChem BioAssay.
